Out of some 65,000 compounds screened, about 120 (0.18%) were called active. Cut-off read from the data, not from the text of the source: active = z-score below about -3; inactive = the rest. This excerpt belongs to a sample that is enriched for actives.

Genome polyprotein (West Nile virus), sequence (P06935 1371-1501 limits assumed): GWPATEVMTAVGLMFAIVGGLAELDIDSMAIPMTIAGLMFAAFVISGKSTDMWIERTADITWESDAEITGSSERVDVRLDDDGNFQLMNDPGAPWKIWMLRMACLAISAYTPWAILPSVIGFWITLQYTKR
Genome polyprotein (West Nile virus), sequence (P06935 1502-1679 limits assumed): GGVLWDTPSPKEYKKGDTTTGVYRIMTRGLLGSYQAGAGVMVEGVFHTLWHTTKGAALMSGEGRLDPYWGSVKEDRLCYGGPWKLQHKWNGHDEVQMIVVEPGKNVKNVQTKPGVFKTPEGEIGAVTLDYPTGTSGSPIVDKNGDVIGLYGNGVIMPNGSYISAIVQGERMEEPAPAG

This experiment has as its target Genome polyprotein (West Nile virus) (UniProt P06935). Nature of the experiment: inhibitors of WNV NS2B-NS3 protease, primary screen, biochemical, fluorogenic substrate (AID 577). Particulars: fluorogenic substrate Ex360/Em465, active compounds read low.
In the case of `COc1ccc(-n2c(SCC(=O)Nc3ccc4c(c3)OCO4)nnc2C(C)N2CCCCC2)cc1` (stereo not drawn), the z-score is -0.67 (inactive). With `c1ccc(-c2cc(-c3nnc4sc(-c5ccccn5)nn34)[nH]n2)cc1`, the z-score was -1.41 (inactive). For `CC1Cc2ccccc2N1C(=O)CSc1nc2ccccc2o1` (stereo not drawn) the value was -0.42 (inactive); for `CCSC1(SCC)N=C(N)C2(C#N)C(c3ccccc3)NC(C)=CC12C#N` (stereo not drawn), -1.23 (inactive). As for `O=C1CCC(Cc2ccccc2)N1` (stereo not drawn), the figure is 0.78 (inactive). Regarding `Cc1cc(=O)n2c3c(cccc13)CCC2`, the z-score was -0.73 (inactive).

On to `Cc1cccc(-n2c(N)cc(=O)nc2SC(C)C(=O)NC2CCCCC2)c1` (stereo not drawn), for which the z-score is -0.09 (inactive). Consider `CC(=O)C1=C(O)C(=O)N(c2ccc(S(N)(=O)=O)cc2)C1c1ccccc1F` (stereo not drawn), for which the z-score is -0.26 (inactive). Take `C=C(C)COc1ccc(-c2n[nH]c(C)c2-c2ccccc2OC)c(O)c1`: the z-score is 0.16 (inactive). For `Cn1nc(-c2ccc(N3CCOCC3)c(NC(=O)c3ccccc3)c2)c2ccccc2c1=O` the value was -0.07 (inactive); for `CCOC(=O)C1CCCN(C(=O)c2ccc(CS(=O)(=O)c3ccc(Br)cc3)o2)C1` (stereo not drawn), -0.97 (inactive); for `Cn1c(=O)cc(OCCCC(=O)N2CCN(Cc3ccc4c(c3)OCO4)CC2)c2ccccc21`, -0.06 (inactive). For `O=C(Nc1ccon1)c1sc2ccccc2c1Cl` the value was 1.15 (inactive). For `COCCN1Cc2cccc(C(=O)Nc3ccccc3OC)c2C1=O` the value was -0.41 (inactive); for `CCOC(=O)C1CCN(C(=O)CC2C(=O)N(Cc3ccccc3)C(C)c3nc4ccccc4n32)CC1` (stereo not drawn), -0.76 (inactive). As to `c1ccc(-c2nnc3n2NC(c2ccc4c(c2)OCO4)S3)cc1` (stereo not drawn), the z-score was -0.39 (inactive). For `COc1ccc(C)c2sc(=NC(=O)c3ccc(C#N)cc3)n(C)c12` the value was 0.36 (inactive); for `CC(=NCc1ccco1)C1=C(O)c2ccccc2C1=O`, 0.81 (inactive).

`COc1cccc(-c2nn(C)c3sc(C(=O)N4CCN(c5ccccc5)CC4)cc23)c1`: the z-score was -0.13 (inactive). For `CSCCC(NC(=O)C1CCC(C)CC1)C(=O)NCc1ccco1` (stereo not drawn) the value was 0.29 (inactive); for `CCCCOC(=O)NCN1C(=O)C2C3C=CC(C3)C2C1=O` (stereo not drawn), 0.28 (inactive); for `CC1CCN(Cc2nc3c(c(=O)n(C)c(=O)n3C)n2Cc2cccc3ccccc23)CC1`, -0.71 (inactive). For `O=C1CSC(c2cccc(F)c2)N1c1ccccc1F` (stereo not drawn) the value was -0.93 (inactive); for `Cc1cc(N2C(=O)C(=O)/C(=C(/O)c3ccc(Cl)cc3)C2c2cccc(Br)c2)no1` (stereo not drawn), 0.05 (inactive). As for `Cc1oc(CC(C)C)c(CN2CCCC2)c1C(=O)O`, the figure is 0.09 (inactive); as for `CCn1cc(C(=O)NC2CCCCCC2)c(=O)c2cc(S(=O)(=O)N3CCCCC3)ccc21`, -1.17 (inactive).

`Cc1cc(N2CCCC2=O)cc(C)c1S(N)(=O)=O`: the z-score is 0.56 (inactive). As for `COc1cccc(-c2nc(S(=O)(=O)c3ccccc3)c(N3CCOCC3)o2)c1`, the figure is -0.88 (inactive); as for `O=C(O)C1CCN1C1CCCCC1` (stereo not drawn), -0.3 (inactive).

Take `CCNC(=O)N1CCNC(=O)C1CC(=O)Nc1ccc(C(=O)OCC)cc1` (stereo not drawn): the z-score was -0.78 (inactive). For `CSc1sc(C)cc1C1C(C#N)=C(N)N(c2cccnc2)C2=C1C(=O)CCC2` (stereo not drawn) the value was 0.7 (inactive); for `Cc1ccc(NC(=O)C2CCCN(S(=O)(=O)c3c(C)noc3C)C2)c(C)c1` (stereo not drawn), -1.04 (inactive); for `CCOc1ccccc1Nc1nnc(SCC(=O)Nc2cc(C)on2)s1`, -1.46 (inactive). As for `COC(=O)c1cc(NC2c3ccccc3C(=O)N2c2ccc(Cl)cn2)cc(C(=O)OC)c1` (stereo not drawn), the figure is -0.39 (inactive); as for `O=C(c1cccc(S(=O)(=O)N2CCOCC2)c1)N1CCOCC1`, -0.56 (inactive); as for `O=C(O)C1OC(C(=O)O)C2C1C(F)(F)C2(F)F` (stereo not drawn), 1.24 (inactive). For `CCOC(=O)N1CCC(NC(=O)c2ccc3nc(N4CCOCC4)sc3c2)CC1`, the z-score was -0.98 (inactive). For `CCC(C)(NC(=O)c1ccccn1)C(=O)NC1CCCCC1` (stereo not drawn) the value was 0.53 (inactive). As for `O=C(O)Cc1ccc(NC(=O)C2CCCCC2C(=O)O)cc1` (stereo not drawn), the figure is 0.69 (inactive); as for `CC(NC(=O)c1ccc(Cl)cc1)C(=O)N1CCCCC1` (stereo not drawn), -0.48 (inactive); as for `CCOC(=O)N1CCN(CC(=O)c2ccc3c(c2)CCN3)CC1`, -0.8 (inactive). As for `CCn1cc(C(=O)N2CCN(C3CCCCC3)CC2)c2cc(OC)c(OC)cc2c1=O`, the figure is 0.44 (inactive); as for `C=CCn1c(COc2cccc3cccnc23)nnc1SCC(=O)OC`, -1.04 (inactive). With `COc1ccc2c(Cl)c(-c3nnco3)sc2c1`, the z-score is -0.13 (inactive).

As for `COc1ccc2oc(C)c(NC(C)=O)c2c1`, the z-score is -0.59 (inactive). For `CC(=O)Nc1cccc2c1[n+]([O-])c(C)c(C)[n+]2[O-]` the value was 1.06 (inactive); for `Cc1ccccc1-c1nc(CS(=O)(=O)CC(=O)N2CCc3ccccc3C2)c(C)o1`, -0.21 (inactive). For `CC(C)CNS(=O)(=O)c1ccc(OCC(=O)Nc2ccc3c(c2)OCO3)c(Cl)c1` the value was 0.53 (inactive).

The values above are taken from PubChem BioAssay AID577 (University of Pittsburgh Molecular Library Screening Center, 2007).
